# SW480 rerep: inducers of DNA re-replication in SW480 colon cancer cells. AID 624297. SW480 DNA re-replication, Hoechst DNA content imaging, 48 h. 340,000 tested, 1.8% active. Potency, µM (top dose mostly 46.1 µM), without a hit: at the top dose re-replication activation, actives largely listed as activators; note: % of control where 0% means no effect; nearly all actives have a fitted effect of over 55% in size
#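 Treated cells incubate 48 hr (37 C, 5% CO2), are stained 40 min with Hoechst, and nuclear fluorescence is enumerated; a rise in nuclei with high DNA signal marks re-replication.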
# KB-V1 MDR tox: KB-V1 MDR subline cytotoxicity; KB-V1 MDR cells viability, CellTiter-Glo, 72 h; Potency, µM (titrated, usually from 46.1 µM), hits mostly cytotoxic; 400,000 tested, 3.4% active; AID 1347076; note: % is set by controls: 0 for no effect and ±100 for the full control effect; nearly all actives have a fitted effect of over 60% in size
#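 Cells of the MDR subline KB-V1 are plated, dosed with compound at multiple concentrations, and incubated 72 h at 37 degrees C; CellTiter-Glo is then added and luminescence read after 10 min.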
# TSG101-PTAP inh: blocks PTAP/TSG101 interaction to inhibit HIV-1 budding. Fluorescence polarization, FITC-PTAP peptide / Tsg101 binding. Potency, µM (top dose mostly 115 µM), for the others: top-dose activity change, negative = inhibition, most hits filed as inhibitors. 340,000 tested, under 10 active. Q99816; active = well fitted inhibition curve with a large enough effect in the main read-out, with a control signal flat, not every such curve was filed as active; inconclusive = small, poorly fitted or top-dose-only effect, or effect the other way, or a change in a side signal; inactive = no such curve, though single readings can be large or run the other way; note: % of control where 0% means no effect
# Target sequence (Q99816 whole entry, looked up): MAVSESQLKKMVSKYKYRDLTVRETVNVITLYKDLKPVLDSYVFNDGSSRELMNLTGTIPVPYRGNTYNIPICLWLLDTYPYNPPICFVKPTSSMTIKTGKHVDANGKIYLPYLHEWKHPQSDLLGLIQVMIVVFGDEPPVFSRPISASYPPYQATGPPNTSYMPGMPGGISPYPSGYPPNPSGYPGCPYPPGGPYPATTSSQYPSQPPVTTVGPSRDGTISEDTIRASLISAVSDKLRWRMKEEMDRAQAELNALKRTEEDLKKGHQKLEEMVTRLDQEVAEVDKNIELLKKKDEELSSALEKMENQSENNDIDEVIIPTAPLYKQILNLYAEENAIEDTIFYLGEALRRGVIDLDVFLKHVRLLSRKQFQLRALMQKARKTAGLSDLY
#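 Fluorescence anisotropy tracks displacement of a FITC-tagged PTAP peptide (50 nM) from the Tsg101 binding domain (10 uM), following a 20 min room-temperature incubation at pH 7.5.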
# RGS4 inh: human RGS4 inhibition; P49798; AID 504845; 390,000 tested, 0.039% active; Potency, µM (highest dose often 114 µM), without a hit: at the highest dose activity change, negative = inhibition, hits mostly inhibitors; Transcreener GDP fluorescence polarization, RGS4-accelerated GTP hydrolysis; note: % is set by controls: 0 for no effect and ±100 for the full control effect; nearly all actives have a fitted effect of over 75% in size
# Target sequence (P49798 whole entry, looked up): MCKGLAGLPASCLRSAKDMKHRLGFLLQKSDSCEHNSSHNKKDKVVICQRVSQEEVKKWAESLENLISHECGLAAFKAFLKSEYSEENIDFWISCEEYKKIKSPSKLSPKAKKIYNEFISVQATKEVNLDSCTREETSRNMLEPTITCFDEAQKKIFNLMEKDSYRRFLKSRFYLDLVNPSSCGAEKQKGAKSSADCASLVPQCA
#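 MLSMR compounds (23 nl, pin-transferred) preincubated 10 min at room temperature with a 500nM (2x) first reagent, then RGS4 at 900nM (2x) plus Transcreener GDP mix added; fluorescence polarization (620/688 nm) read before and after 90 min at 30 °C.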
# MCF10A rereplic: DNA re-replication induction in MCF 10a cells; 350,000 tested, 2.9% active; AID 624296; MCF 10A DNA re-replication, Hoechst nuclear intensity, 48 h; Potency, µM (doses to about 46.1 µM), for the others: top-dose activity, positive = re-replication, hits mostly activators; note: % of control where 0% means no effect; nearly all actives have a fitted effect of over 50% in size
# KB-3-1 cytotox: KB-3-1 parental cell cytotoxicity; 400,000 tested, 1.4% active; KB-3-1 viability, CellTiter-Glo ATP luminescence, 72 h; Potency, µM (doses to about 46.1 µM), actives largely listed as cytotoxic; note: % is set by controls: 0 for no effect and ±100 for the full control effect; nearly all actives have a fitted effect of over 60% in size
#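 Luminescent ATP read-out (CellTiter-Glo) measures survival of drug-naive KB-3-1 cells after 72 h compound exposure at 37 °C. Titration series was screened from lowest to highest concentration, with DMSO vehicle plates as background controls.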
# Active calls of the source: *; i = inactive; ? = inconclusive; / = no result given; [ ] = another dose, or the depositor's remark. Only some compounds are listed: those with a hit (about 6.6% of all), similar ones and a draw of the others. Unless noted, calls come from the whole dose curve; as a rule, active = well fitted curve in the direction sought with a large enough effect; inconclusive = small, poorly fitted or top-dose-only effect, or another doubt; inactive = no such curve, though single readings can be large; an effect the other way counts as inactive or inconclusive. Potency is the fitted concentration of half-maximal effect.
SMILES,SW480 rerep,KB-V1 MDR tox,TSG101-PTAP inh,RGS4 inh,MCF10A rereplic,KB-3-1 cytotox
O=C(CN(C(=O)Cn1nnc(-c2ccccc2F)n1)c1cccc2c1CCCC2)NCc1ccccc1,15%,10µM*,-6%,39%,4%,i
O=C1C(Cl)=C(N2CCOCC2)C(=O)N1CCc1ccccc1,-10%,15µM*,0%,-4%,13%,i
COc1ccc(N(Cc2cc3ccccc3[nH]c2=O)S(C)(=O)=O)cc1,-696%,16µM*,-2%,19%,-19%,i
O=C(NCCOCCn1c(=O)oc2ccccc21)Nc1ccc(Cl)cc1,/,i,/,2%,/,i
Cc1ccc2nc(N=C(N)N)nc(C)c2c1,?,i,-3%,18%,1%,i
O=C(Nc1cc(C(F)(F)F)ccc1Cl)C(NCc1ccccc1)c1ccccc1 (configuration not stated),?,21µM*,1%,0%,?,i
COc1cccc(CNCCSc2nnnn2C)c1OCc1ccc(F)cc1,/,i,/,12%,/,i
COc1ccc(CNC(=O)C(C)N2CCN(S(=O)(=O)c3ccccc3F)CC2)cc1 (configuration not stated),-3%,23µM*,-2%,-33%,-2%,i
O=C(Nc1ccc(-c2nnc3n2CCCCC3)cc1)c1ccco1,4%,?,-7%,31%,10%,i
CCCOc1ccc2ccccc2c1/C=N/n1c(C)nnc1-n1nc(C)cc1C,21µM*,5.8µM*,-1%,-6%,10µM*,5.2µM*
Cc1c(Cl)c(C(F)F)nn1CC(=O)NC1C(=O)N2C(C(=O)O)=C(CSc3nnnn3C)CSC12 (configuration not stated),-17%,i,-4%,-21%,-4%,i
NC(=O)c1sc2nc3c(c(-c4ccc(Cl)cc4)c2c1N)CCCC3,?,2.9µM*,-3%,-33%,?,?
CC(=O)c1c(C)[nH]c(C(=O)OCCOc2ccccc2)c1C,-3%,6.5µM*,-2%,9%,-1%,?
Cc1ccc(NC(=O)c2cc(S(=O)(=O)N3CCCc4ccccc43)ccc2F)cc1F,/,i,/,10%,/,26µM*
CCCCC(=O)NC1(C(F)(F)F)C(=O)Nc2c1c(=O)[nH]c(=O)n2-c1ccc(C)c(C)c1 (configuration not stated),/,?,/,-7%,/,i
Cc1ccc(-n2ncc3c(NC4CCCCC4)ncnc32)cc1,/,i,/,-14%,/,i
COC(=O)CNC(=O)CNC(=O)c1nn(-c2ccc(OC)c(Cl)c2)c(=O)c2ccccc12,-3%,i,-7%,2%,-2%,i
C#CCN1C(=O)C(O)(CC(=O)c2ccc(OC)c(OC)c2)c2ccccc21 (configuration not stated),?,18µM*,-12%,-6%,?,?
OCc1c[nH]c2ccccc12,0%,i,0%,-15%,?,i
Cc1cc(C)nc(N2CCCC(C(=O)Nc3ccc4c(c3)OCO4)C2)n1 (configuration not stated),3%,23µM*,-1%,-15%,11%,i
O=C(Nc1ccc(Br)cn1)c1ccc(Br)s1,8.2µM*,23µM*,-7%,-10%,18µM*,?
CC1(C)OC(=O)C=C[C@]2(C)[C@H]3CC[C@@]4(C)[C@H](c5ccoc5)OC(=O)[C@H]5O[C@]54[C@]3(C)C(=O)C[C@@H]12,-4%,i,-15%,4%,-5%,i
C=CCn1c(SCC(=O)NCc2ccco2)nc2ccccc2c1=O,-102%,i,-8%,16%,1%,i
Cc1cc(C)c(NC(=O)Cn2c(=O)n(CCCCC(=O)NCc3ccccc3Cl)c(=O)c3ccccc32)c(C)c1,/,?,/,8%,/,i
CCOc1ccccc1NC(=O)NCc1noc2ccc(C)cc12,/,i,/,-3%,/,i
SMILES,SW480 rerep,KB-V1 MDR tox,TSG101-PTAP inh,RGS4 inh,MCF10A rereplic,KB-3-1 cytotox
Cc1nn(Cc2ccc(Cl)cc2Cl)c(C)c1NC(=O)NC12CC3CC(CC(C3)C1)C2,3%,15µM*,-3%,-23%[11.4 µM],?,?
CCN(Cc1ccccc1)c1ccc(N=Nc2nn(C)c(C)c2[N+](=O)[O-])cc1,-12%,6.5µM*,-1%,-27%,0%,?
CC(=O)n1cc(CO)c2ccccc21,25%,i,-1%,0%,-7%,i
CCOC(=O)c1c(C)[nH]c(C)c1S(=O)(=O)NCC(=O)N1CCN(c2cccc(C)c2)C(C)C1 (configuration not stated),/,i,/,18%,/,i
CCOC(=O)c1nnc(-c2ccccc2)nc1NCc1ccc(Cl)cc1,1%,i,-1%,-20%,?,i
CC(C)N1C/C(=C/c2cccnc2)C(=O)/C(=C/c2cccnc2)C1,?,15µM*,2%,-38%,1.2µM*,?
CCOC(=O)c1ccc(NC(=O)CC2C(=O)N(c3ccccc3)C(=O)N2C2CCCCC2)cc1 (configuration not stated),/,i,/,6%,/,i
CCn1c(SCC(=O)Nc2ccc3c(c2)OCCO3)nnc1-c1ccccn1,-8%,i,-6%,8%,-4%,i
CCc1ccc(OCC2c3cc(OC)c(OC)cc3CCN2C(=O)c2ccc(S(=O)(=O)N3CCCC3)cc2)cc1 (configuration not stated),/,?,/,12%,/,i
CCn1c(=O)cc(SCC(=O)Nc2ccc3c(c2)OCO3)c2ccccc21,-10%,16µM*,-5%,7%,-4%,i
Cc1ccc(S(=O)(=O)N2CCC(C(=O)OC(C)C(=O)N3CCOCC3)CC2)cc1 (configuration not stated),-3%,i,-1%,-10%,22%,i
COc1cccc(N(CC(=O)N2CCC(C)CC2)S(=O)(=O)c2ccc(C)cc2)c1,/,i,/,7%,/,i
O=c1n(Cc2ccc(Cl)cc2)c2sc3c(c2c2ncnn12)CCCC3,-5%,?,-4%,?,?,?
CCc1ccc(-c2cn3nc(C)c(C)nc3n2)cc1,16%,18µM*,-7%,6%,?,i
O=C(CCl)N1CCN2C(=O)c3ccccc3C12c1ccc(Cl)cc1 (configuration not stated),?,?,0%,5%,23µM*,?
C#CCOCCOCCOCCNc1nc(N2CCN(C(=O)CCCCCCCCCCNC(=O)[C@@H]([C@H](C)O)n3cc(C)nn3)CC2)nc(N2CCN(C(=O)CCCCCCCCCCNC(=O)[C@@H]([C@H](C)O)n3cc(C)nn3)CC2)n1,2%,i,-1%,-6%,13µM*,?
COc1cccc(NC(=O)Cn2c(=O)n(CC(=O)NCc3ccc(C)cc3)c(=O)c3sccc32)c1,/,/,/,6%,/,/
CCOC(=O)c1ccc(NC(=O)Cc2ccc(-n3c(CC)nc4cccnc43)cc2)cc1,/,i,/,-11%,/,i
COc1cc(CN2CCCC(C(=O)c3ccc4c5c(cccc35)CC4)C2)cc(OC)c1O (configuration not stated),?,i,-7%,?,21µM*,?

# Source: PubChem BioAssay
